Bioassay records deposited in PubChem by National Center for Advancing Translational Sciences (NCATS).
Compounds with a hit are over-represented: about 15% of the library has one in this group of screens.
SARS PLP yeast: blocks SARS-CoV papain-like protease in a yeast assay; S. cerevisiae expressing SARS-CoV PLpro, growth rescue; actives 0.19% (n = 330,000); AID 485353; Potency, µM (series often up to 32.9 µM), without a hit: at the top dose activity, positive = growth rescue, most hits filed as activators; calls by dose curve; also: potency is read from the fitted curve at half-maximal effect; 0% is about no effect; nearly all actives have a fitted effect of over 55% in size
Pf growth 96h: P. falciparum growth inhibition at 96 hour, primary screen for plastid delayed-death inhibitors. P. falciparum luciferase reporter growth, 96 h. Potency, µM (series often up to 28.7 µM), inactives show at the highest dose activity change, negative = inhibition, most hits filed as inhibitors. actives 6.9% (n = 320,000). AID 504834; also: potency is read from the fitted curve at half-maximal effect; % is scaled to controls: 0 for no effect and ±100 for the full control effect
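Erythrocytes infected with luciferase-expressing P. falciparum were dispensed at 2% hematocrit and 0.05% parasitemia (final), then incubated with compounds 96 hours at 37 C in 5% CO2. Luminescence after detection reagent addition reported growth.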
Sm TGR block: blocks Schistosoma mansoni thioredoxin glutathione reductase | Q962Y6 | purified TGR, DTNB reduction, TNB absorbance 405 nm | Potency, µM (titrated, usually from 114 µM), inactives show at the highest dose activity change, negative = inhibition, usual class: inhibitors | actives 3% (n = 360,000) | AID 485364; also: potency is read from the fitted curve at half-maximal effect; % is scaled to controls: 0 for no effect and ±100 for the full control effect; nearly all actives have a fitted effect of over 60% in size
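First, TGR (20 nM dispensed) and NADPH were mixed with compound. Second, a 15 min room-temperature incubation followed. Third, further NADPH and then DTNB were added to start the reaction. Finally, TNB absorbance was monitored kinetically.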
Pf growth 48h: inhibits P. falciparum growth in the first generation, 48 h. P. falciparum luciferase growth in erythrocytes, 48 h. Potency, µM (titrated, usually from 28.7 µM), without a hit: top-dose activity change, negative = inhibition, most hits filed as inhibitors. actives 5.9% (n = 310,000). AID 504832; also: potency is read from the fitted curve at half-maximal effect; % is scaled to controls: 0 for no effect and ±100 for the full control effect
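Luciferase-expressing parasites in RBCs, 2% Hct / 0.1% parasitemia final; RPMI 1640 + 0.5% Albumax; 37 C, 5% CO2, one generation; luminescence read-out, lower signal = inhibition.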
HCMV inh: human cytomegalovirus inhibition. HFF cells, HCMV-luciferase reporter, 72 h; active compounds read low. actives 4.5% (n = 410,000). activity change, negative = inhibition, % at 57.5 µM; in the data active = activity change below about -60%; inconclusive = no clear call, values can overlap the other calls; inactive = above about -39%; also: % is scaled to controls: 0 for no effect and ±100 for the full control effect
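HFF cells seeded 16 h at 37C, treated with compounds, infected with luciferase-reporter HCMV at MOI 1 PFU/cell; luciferase read at 72 h post infection, normalized to buffer-only and Salinomycin controls.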
HCV inhibitor: HCV inhibition; Potency, µM (series often up to 41.8 µM), for the others: top-dose activity change, negative = inhibition, usual class: inhibitors; Huh7.5.1 HCVcc-Cre infection, luciferase reporter, 44 h; actives 3.4% (n = 340,000); also: potency is read from the fitted curve at half-maximal effect; % is scaled to controls: 0 for no effect and ±100 for the full control effect
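Seed cells (1,000/well) for 4 h; treat with compound and infect with HCVcc-Cre, moi about 0.5. Incubate 44 h, then detect luciferase activity.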
* marks the source's active call; other numbers are inactive results; ? = inconclusive; . = no result given; [ ] = dose if it differs, or a comment. Unless noted, calls follow the shape of the dose curve; as a rule, active = well fitted curve in the direction sought with a large enough effect; inconclusive = small, poorly fitted or top-dose-only effect, or another doubt; inactive = no such curve, though single readings can be large; an effect the other way counts as inactive or inconclusive.

SMILES	SARS PLP yeast	Pf growth 96h	Sm TGR block	Pf growth 48h	HCMV inh	HCV inhibitor
Cc1ccccc1-c1cnc2c(c1)C(=O)N([C@H](C)CO)C[C@@H](C)[C@H](CN(C)C(=O)c1ccncc1)O2	.	.	.	.	15	.
C#CCNC(=O)C1=C[C@H](C2CCCCC2)C[C@H](OCCCCO)O1	-2%	?	13µM*	?	-17	8%
Cc1ccc(CNC(=O)C2CCN(c3nc4ccccc4n(C)c3=O)CC2)cc1	.	.	-9%	.	-2	.
Cc1[nH]c2ccc(Cl)cc2c(=O)c1CN1CCCC1	-1%	-1%	28µM*	-1%	-3	-3%
Cc1ccc(S(=O)(=O)N2CCCCC2)cc1NC(=O)c1ccc(=O)[nH]c1	.	.	.	.	17	.
COc1cc2c(cc1OC)C(C)N(C(=O)Nc1cc(C)cc(C)c1)CC2 (stereo unspecified)	-1%	?	6%	?	-37	-24%
COc1ccc(CNC(=O)c2oc3ccc(S(=O)(=O)N4CCOCC4)cc3c2C)cc1	-1%	?	1%	12µM*	?	-29%
CCc1nc(SCC(=O)NNC(=O)c2ccc(OC)cc2)c2ccccc2n1	0%	?	1%[57.1 µM]	-17%	20	2%
CCC(C)c1ccc(O)c(N)c1 (stereo unspecified)	-9%	?	-29%	?	3	0%
O=C(Nc1nnc(SCC(=O)N2CCCC2)s1)C1CC(=O)N(c2ccc(F)cc2)C1 (stereo unspecified)	7%	12µM*	?	-23%	18	5%
COc1ccc(CCNC(=O)C(=O)c2c(C)n(C)c3ccccc23)cc1OC	6%	-28%	3%	7%	0	-6%
COc1ccc(C)cc1NC(=O)C1CCN(S(=O)(=O)c2ccc3[nH]c(=O)oc3c2)CC1	.	.	2%	.	0	.
NC(=O)c1ccc(N2CCN(S(=O)(=O)c3cccs3)CC2)c([N+](=O)[O-])c1	-5%	.	.	.	-84*	2.2µM*
CCOc1ccc(NS(=O)(=O)c2ccc(C(=O)NCC3(N(C)C)CCCCC3)cc2)cc1	-2%	9.3µM*	-6%	8.3µM*	-19	?
CCC(C)c1ccc(C(C)NC(=S)NC2CCCCC2)cc1 (stereo unspecified)	-14%	9.3µM*	16%	7.4µM*	-73*	?
COc1ccc(C(CC(=O)c2ccc(C)cc2)Nc2ccc([N+](=O)[O-])cc2)cc1 (stereo unspecified)	-3%	?	-1%	36%	-6	13µM*
CCOC(=O)c1ccc(N=C2SC(C(=O)Nc3ccc(C(=O)O)cc3)CC(=O)N2Cc2cccs2)cc1 (stereo unspecified)	0%	13%	4%	?	-71*	28%
CCN(c1ccccc1)S(=O)(=O)c1ccc(Cl)c(NC(=O)CSc2n[nH]c(N)n2)c1	16%	-11%	-2%	-10%	-67*	?
C1=C[C@H]2CCCN3CC[C@@H]([C@@H]2[C@]32CO2)[C@H]1CCOCc1ccccc1	.	.	.	.	-24	.
CCOC(=O)CCCCCC(=O)Nc1ccc2c(c1)C(=O)N([C@H](C)CO)C[C@@H](C)[C@@H](CN(C)S(=O)(=O)c1ccc(C)cc1)OCCCC[C@H](C)O2	.	.	.	.	12	.
CC1CCC(NC(=O)c2cc(S(=O)(=O)N3CCCCC3)ccc2N2CCOCC2)CC1 (stereo unspecified)	-1%	?	-6%	9.3µM*	-13	-28%
CCc1nc(SCC(=O)c2ccc3c(c2)OCCO3)c2ccccc2n1	-12%	10µM*	-2%	?	?	8.9µM*
Cc1ccc(-c2nc(S(=O)(=O)c3ccc(C)cc3)c(N(C)C)o2)cc1	5%	?	2.5µM*	2%	1	?
Cc1cccn2c(=O)c3cc(C(=O)NCCN4CCOCC4)c(=N)n(CCCN4CCOCC4)c3nc12	1%	0%	6%	2.9µM*	-2	?
C[n+]1ccc(/C=C/c2ccc(Br)cc2)cc1	-6%	1.3µM*	2%	0.33µM*	-63*	?
